Only a selection was taken, and hits are over-represented in it overall.
IDE exosite FP: exo-site inhibitors of human IDE, primary screen, biochemical, fluorescence anisotropy, probe displacement; Insulin-degrading enzyme (Homo sapiens), P14735; purified IDE, FL-6b probe fluorescence polarization; stronger effect = lower value; z-score at 20 µM; actives 6.3% (n = 17,000);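 active = z-score of -3 or lower, meaning strong loss of probe binding signal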;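 note: His-tagged human IDE residues 42-1019 made in E. coli with 30 nM FL-6b probe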
* hit, by the source's call.

SMILES	IDE exosite FP
O=C(NC1CCCC1)N1CCCCN2[C@H](C1)[C@H](c1ccc(/C=C/c3ccccc3)cc1)[C@@H]2CO	-13.2*
COc1cccc(-c2ccc([C@H]3[C@H]4CN(CC5CC5)CCCCN4[C@H]3CO)cc2)c1	-4.09*
O=C(c1ccncc1)N1CC(=O)N2[C@H](C1)[C@H](c1ccc(/C=C/c3ccccc3)cc1)[C@@H]2CO	-0.295
COc1cccc(-c2ccc(C3[C@@H]4CN(C(=O)C5CCCCC5)C[C@H]3N4)cc2)c1 (stereo not given in full)	-0.312
N#C[C@H]1[C@@H](c2ccc(-c3cccnc3)cc2)[C@@H](CO)N1C(=O)C1CCOCC1	-3.04*
COc1cccc(S(=O)(=O)N2CCCCN3[C@H](CO)[C@H](c4ccc(-c5ccccc5)cc4)[C@@H]3C2)c1	0.527
CC(=O)N1CC2(C1)[C@H](c1ccc(-c3cccc(C#N)c3)cc1)[C@H](CO)N2CCC(F)(F)F	1.79
COc1cccc(-c2ccc([C@H]3[C@H]4CN(C(=O)C5CCOCC5)CC(=O)N4[C@H]3CO)cc2)c1	-0.851
Cc1ccccc1-c1ccc([C@H]2[C@@H](CO)N3CCCCN(S(C)(=O)=O)C[C@H]23)cc1	-7.66*
COc1ccc2c3c([nH]c2c1)[C@@H](CO)N(Cc1ccc(Cl)cc1)CC31CN(S(C)(=O)=O)C1	0.861
COc1cccc(C#Cc2ccc([C@@H]3[C@@H](CO)N(C(=O)c4ccccn4)[C@H]3C#N)cc2)c1	-0.51
COC(=O)c1ccc(CN2CC(=O)N3[C@H](CO)[C@@H](c4ccc(Br)cc4)[C@H]3C2)cc1	2.84
N#C[C@H]1[C@@H](c2ccc(C3=CCCCC3)cc2)[C@@H](CO)N1S(=O)(=O)c1ccccc1	1.11
COCC#Cc1ccc([C@H]2[C@@H](CO)N3CCCCN(Cc4cncnc4)C[C@@H]23)cc1	1.69
C[C@@H]1CN([C@H](C)CO)C(=O)c2cc(/C=C/c3ccccc3)cnc2O[C@H]1CN(C)S(=O)(=O)c1ccccc1F	-4.63*
CCCNC(=O)N1CC2(CN(C(=O)c3cnccn3)C2)c2c([nH]c3cc(OC)ccc23)[C@H]1CO	1.19
CN(C)CC(=O)N[C@@H]1CC[C@H](CCNC(=O)C2CCC2)O[C@H]1CO	3.7
CC(C)C#Cc1ccc([C@@H]2[C@H]3CN(C(=O)Cc4cccnc4)CC(=O)N3[C@H]2CO)cc1	-1.28
COc1cccc(CN2[C@@H]3CNC[C@H]2C3c2ccc(/C=C/c3ccccc3)cc2)c1 (stereo not given in full)	-0.842
FC(F)(F)c1cccc(CN2[C@@H]3CNC[C@H]2[C@@H]3c2ccc(-c3cccnc3)cc2)c1	-0.868
CO[C@@H](C(=O)N(C)C[C@@H]1OCc2ccccc2-c2ccccc2C(=O)N([C@H](C)CO)C[C@H]1C)c1ccccc1	-0.39
O=C(Nc1ccccc1F)N1CCCCN2[C@H](CO)[C@H](c3ccc(C#Cc4cccnc4)cc3)[C@@H]2C1	-6.83*
CCCNC(=O)N1[C@H](CO)[C@H](c2ccccc2-c2ccc(F)cc2)[C@@H]1C#N	2.87
CO[C@@H]1CN(C)C(=O)c2cc(NC(=O)NC(C)C)ccc2OC[C@@H](C)N(C(=O)CN(C)C)C[C@H]1C	0.952
CN1CCN(C(=O)C[C@H]2CC[C@@H]3[C@H](COC[C@@H](O)CN3C(=O)Nc3ccc4c(c3)OCO4)O2)CC1	2.23
SMILES	IDE exosite FP
CN(C)C(=O)c1cccc(-c2ccc(C3[C@H]4CNC[C@@H]3N4S(=O)(=O)c3ccccc3F)cc2)c1 (stereo not given in full)	0.562
CCS(=O)(=O)Nc1ccc2c(c1)C(=O)N(C)[C@H]1CC[C@@H](CC(=O)NCc3ccc(OC)cc3)O[C@@H]1CO2	-4.24*
O=C(Nc1ccc(F)cc1)N1CC(=O)N2[C@H](CO)[C@H](c3ccc(-c4ccc(F)cc4)cc3)[C@@H]2C1	0.297
Cc1ccccc1-c1ccc([C@H]2[C@@H](CO)N3CCCCN(S(=O)(=O)Cc4ccccc4)C[C@H]23)cc1	0.6
O=C(Cc1ccccc1)N1CC(=O)N2[C@H](C1)[C@@H](c1ccc(C3=CCCC3)cc1)[C@@H]2CO	0.988
CO[C@H]1CN(C)C(=O)c2ccc(NC(=O)c3cccc(F)c3)cc2OC[C@@H](C)NC[C@@H]1C	1.18
O=C(NC1CCCC1)N1CC(=O)N2[C@H](CO)[C@@H](c3ccc(/C=C/c4ccccc4)cc3)[C@@H]2C1	0.288
CCC(=O)N(C)C[C@@H]1[C@H](c2ccc(-c3cccnc3)cc2)[C@H](CO)N1C(C)=O	0.679
CCCNC(=O)N1CC(=O)N2[C@H](CO)[C@H](c3ccc(-c4ccc(F)cc4)cc3)[C@H]2C1	0.882
Cc1ccc(-c2ccc([C@@H]3[C@@H](CO)N4CCCCN(C(=O)c5ccncc5)C[C@@H]34)cc2)cc1	2.7
CS(=O)(=O)N1[C@H](C#N)[C@@H](c2ccc(-c3ccccc3F)cc2)[C@H]1CO	-2.13
O=C(C[C@@H]1CC[C@H](NS(=O)(=O)c2ccccc2F)[C@H](CO)O1)NCCCN1CCOCC1	0.44
